Assay results reported in PubChem BioAssay AID1159580 (chemical genetic matrix, 2015).
“And” between values parts separate entries of the source, which are not always exact repeats. Equal entries are not always repeated. Out of some 5,500 compounds screened, about 2,000 (36%) were called active. Inconclusive results (about 18%) are left out. Cut-off read from the data, not from the text of the source: active = normalized growth mostly below about 0.91 (no sharp cut-off); inconclusive = no clear call, values can overlap the other calls; inactive = mostly above about 0.92. The list shows a part of the results.

Test: chemical genetic growth profiling, strain panel (AID 1159580);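 note: tested at 20 µM; growth read once vehicle control cultures reached saturation at 30 °C; 1 = growth at the plate median or of vehicle wells; lower values mean less growth of the strain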
Details: S. cerevisiae deletion strains, growth OD

Measured: normalized growth

OC(CCN1CCCCC1)(c1ccccc1)c1ccccc1
inactive: locus YAL021C, strain ccr4, hits give low values 1.01 | locus YAL026C, strain drs2, hits give low values 0.985 | locus YAL030W, strain snc1, hits give low values 0.99 | locus YBL061C, strain skt5, hits give low values 0.986 | locus YBR009C, strain hhf1, hits give low values 0.939 | locus YBR021W, strain FUR4, hits give low values 1.02 | locus YBR023C, strain chs3, hits give low values 0.99 | locus YBR171W, strain sec66, hits give low values 0.987 | locus YBR229C, strain ROT2, hits give low values 1 | locus YBR231C, strain swc5, hits give low values 1.01 | locus YBR279W, strain paf1, hits give low values 0.995 | locus YCL011C, strain gbp2, hits give low values 0.969 | locus YCL016C, strain dcc1, hits give low values 0.975 | locus YCL029C, strain bik1, hits give low values 1.01 | locus YCL061C, strain MRC1, hits give low values 1 | locus YCL069W, strain vba3, hits give low values 0.977 | locus YCR088W, strain abp1, hits give low values 0.983 | locus YDL005C, strain med2, hits give low values 1.01 | locus YDL035C, strain GPR1, hits give low values 1.04 | locus YDL040C, strain nat1, hits give low values 0.992 | locus YDL074C, strain BRE1, hits give low values 1.03 | locus YDL101C, strain DUN1, hits give low values 1.01 | locus YDL134C, strain PPH21, hits give low values 1.03 | locus YDL185W, strain tfp1, hits give low values 1.01 | locus YDL192W, strain arf1, hits give low values 1.02 | locus YDR001C, strain nth1, hits give low values 0.989 | locus YDR069C, strain doa4, hits give low values 0.997 | locus YDR101C, strain arx1, hits give low values 0.993 | locus YDR137W, strain rgp1, hits give low values 1.01 | locus YDR159W, strain sac3, hits give low values 1.01 | locus YDR162C, strain NBP2, hits give low values 1.01 | locus YDR195W, strain ref2 1.02 | locus YDR297W, strain sur2, hits give low values 0.984 | locus YDR318W, strain mcm21, hits give low values 1.01 | locus YDR334W, strain swr1, hits give low values 0.99 | locus YDR335W, strain msn5, hits give low values 0.986 | locus YDR388W, hits give low values 1.01 | locus YDR392W, strain spt3, hits give low values 0.886 | locus YDR502C, strain sam2, hits give low values 1 | locus YEL003W, strain gim4, hits give low values 0.98 | locus YEL037C, strain rad23, hits give low values 0.985 | locus YEL061C, strain CIN8 (second series), hits give low values 0.977 | locus YEL061C, strain CIN8, hits give low values 1.01 | locus YER015W, strain faa2, hits give low values 0.994 | locus YER016W, strain bim1, hits give low values 0.997 | locus YER110C, hits give low values 1.01 | locus YER111C, strain swi4, hits give low values 0.983 | locus YER155C, strain BEM2 (second series), hits give low values 0.995 | locus YER155C, strain BEM2, hits give low values 1 | locus YER167W, strain BCK2, hits give low values 1.01 | locus YFR010W, strain ubp6, hits give low values 0.987 | locus YGL078C, strain dbp3, hits give low values 1 | locus YGL086W, strain mad1, hits give low values 1 | locus YGL167C, strain pmr1, hits give low values 0.984 | locus YGL173C, strain kem1, hits give low values 0.986 | locus YGL227W, strain vid30, hits give low values 0.989 | locus YGL240W, strain doc1, hits give low values 1.02 | locus YGL248W, strain PDE1, hits give low values 1.01 | locus YGL253W, strain hxk2, hits give low values 1.02 | locus YGR078C, strain PAC10, hits give low values 1.01 | locus YGR135W, strain pre9, hits give low values 1.01 | locus YGR252W, strain gcn5, hits give low values 1.01 | locus YHR013C, strain ard1, hits give low values 1.01 | locus YHR027C, strain rpn1, hits give low values 0.99 | locus YHR030C, strain SLT2, hits give low values 1.01 and 1.03 | locus YHR079C, strain IRE1 (second series), hits give low values 1.01 | locus YHR079C, strain IRE1, hits give low values 1.03 | locus YHR094C, strain hxt1, hits give low values 1.01 | locus YHR129C, strain ARP1, hits give low values 1 | locus YHR142W, strain chs7, hits give low values 0.946 | locus YHR200W, strain rpn10, hits give low values 1.01 | locus YIL066C, strain RNR3, hits give low values 1.01 | locus YIL073C, strain SPO22, hits give low values 1.09 | locus YIL125W, strain kgd1, hits give low values 1.01 | locus YIR030C, strain dcg1, hits give low values 1.01 | locus YJL092W, strain hpr5, hits give low values 0.988 | locus YJL095W, strain BCK1 (second series), hits give low values 0.982 | locus YJL095W, strain BCK1, hits give low values 0.996 and 1.05 | locus YJL115W, strain asf1, hits give low values 0.982 | locus YJL129C, strain trk1, hits give low values 0.987 | locus YJL134W, strain LCB3, hits give low values 1 | locus YJL154C, strain vps35, hits give low values 0.984 | locus YJL164C, strain tpk1, hits give low values 0.967 | locus YJL166W, strain qcr8, hits give low values 1 | locus YJL168C, strain set2, hits give low values 1.01 | locus YJL187C, strain SWE1 (second series), hits give low values 1.01 | locus YJL187C, strain SWE1, hits give low values 0.996 | locus YJR043C, strain POL32, hits give low values 1.04 | locus YJR066W, strain TOR1, hits give low values 0.938
